The text below walks through data of PubChem BioAssay.

Values joined by “and” are separate entries in the source; they are usually repeats but may differ in a detail not shown here. Equal entries are not always repeated. Some structures have more than one record in an assay (separate samples or runs), and their calls can disagree. Active and inactive are the calls of the source.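 Rule for the calls, unless noted: active = z-score of at least 1.8 in each of two replicates, scored against plate mean and spread of sample wells; inactive = the rest.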

Assay [1] in a line: stimulators of nuclear beta-catenin in C2C12, primary screen, imaging, WNT3A-conditioned medium, mouse C2C12, NPC library (AID 1117326; in the data active = nuclear beta-catenin stimulation mostly above about 4.2%, no sharp cut-off; inactive = mostly below about 10%). Particulars: stronger effect = higher value.
Assay [2] can be described thus: stimulators of insulin release from INS-1E, primary screen, cell-based, 5 mM glucose, NPC library (AID 1117329;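 active = compound raises insulin release from rat beta cells at 5 mM glucose, no numeric limit stated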). Particulars: rat INS-1E insulin secretion, at 10 µM, stronger effect = higher value.
Assay [3] is described as follows: growth inhibition of GSK3B-pretreated HCT116 cells – cell-based, CellTiter-Glo, 0.2 to 20 µM (AID 1117336;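 active = compounds lowering colon cancer cell viability after pretreatment blocking the GSK3B kinase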). Particulars: HCT116 viability after GSK3B inhibitor, at 20 µM, stronger effect = higher value. In general terms: ATP-based viability assays read luminescence as a measure of living cells.
Assay [4] is described as follows: inhibition of endothelial tube formation, primary screen, imaging, VEGF stimulated, CD31 staining, tube area, NPC library (AID 1117340;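 active = compound that reduces growth-factor-driven endothelial tube area in a mixed cell culture, no cutoff stated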). Particulars: VEGF-stimulated ADSC/ECFC co-culture, at 10 µM, stronger effect = higher value.
A short description of assay [5]: glucagon-like peptide 1 release enhancers, primary assay, NCI-H716 cell line, NPC library (AID 1117341;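 active = compound raises GLP1 secretion from the human gut endocrine cells, with no numeric limit stated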). Particulars: NCI-H716 cells, at 10 µM, stronger effect = higher value.
Assay [6] can be described thus: HCT116 colon cancer cell growth inhibition, primary screen, CellTiter-Glo luminescence, NPC library (AID 1117342;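 active = compounds that lower survival of HCT116 colon cancer cells in the luminescence readout, no numeric limit stated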). Particulars: at 20 µM (top of the series).
The nature of assay [7]: CellTiter-Glo luminescent readout of SW480 viability loss, NPC library primary (AID 1117343;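 active = compounds that lower viability of the colon cancer cells in the luminescence readout, with no numeric limit stated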). Particulars: CellTiter-Glo luminescence; at 20 µM (top of the series).
The nature of assay [8]: decreased DLD-1 cellular survival, CellTiter-Glo luminescent readout, NPC compound collection, primary HTS (AID 1117346;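 active = compounds that lower survival of DLD-1 colon cancer cells in the luminescence readout, no cutoff given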). Particulars: DLD-1 viability, CellTiter-Glo luminescence; at 20 µM (top of the series).
Assay [9] concerns the target 6-phosphogluconate dehydrogenase, decarboxylating (Homo sapiens) (UniProt P52209). Put plainly: 6PGD enzyme inhibitors, primary screen, biochemical, human, recombinant enzyme, NADPH absorbance (AID 1159550;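 active = at least 20% inhibition of 6-phosphogluconate dehydrogenase activity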). Particulars: recombinant 6PGD, NADPH absorbance 341 nm; at 10 µM; stronger effect = higher value.
A short description of assay [10]: differential killing of epithelial or mesenchymal cells, primary screen, imaging, PC-3E GFP, TEM4-18 mCherry, co-culture (AID 1345086;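 active = compounds killing one labelled cell type while sparing the other, by normalised counts and ratio limits, not self-fluorescent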;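 for all read-outs here: cells exposed to compound for 72 h before imaging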;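 for red/green cell ratio (normalised): normalised mesenchymal count divided by normalised epithelial count so high means epithelial killing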). Particulars: imaging cell counts, at 1 µM; for red/green cell ratio (normalised): actives lie on both sides.
Assay [11] concerns Aerobactin synthetase IucA (Klebsiella pneumoniae hvKP1). Put plainly: Biochemical IucA enzyme inhibition primary screen of the Spectrum library (AID 1346200; call rule not given here;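 note: 100% = wells without compound and 0% = wells lacking enzyme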). Particulars: malachite green pyrophosphate, A620, at 8 µM, stronger effect = lower value.
A short description of assay [12]: survival rescue of mitochondrial mutant cells in low glucose, primary screen, MELAS cybrids, Rieske KO mouse fibroblasts, CellTiter-Glo (AID 1508586;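 active = mean z-score across replicates of 1.96 or higher in either the MELAS or the Rieske mutant cell line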;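 note: z relative to plate mean and SD of compound and empty wells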).
Assay [13] concerns the target NAD(+) hydrolase SARM1 (Homo sapiens) (UniProt Q6SZW1). Nature of the assay: SARM1 TIR NADase inhibitors, cell lysate, NAD-Glo luminescence (AID 1508614;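 active = compound whose remaining NAD level is above about 45 nM, limit read from the data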;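 note: higher remaining NAD means stronger inhibition of SARM1 NADase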). Particulars: SAM-TIR HEK293T lysate NADase, at 1 µM, stronger effect = higher value.
In assay [14] the target is Mitogen-activated protein kinase 7 (Homo sapiens) (UniProt Q13164). Nature of the assay: ERK5 transactivation activators in reporter cells, primary screen, cell-based, HTS (AID 1508626;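 active = luciferase signal above three times the same-plate solvent-only control wells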;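 note: luciferase driven by Gal4-ERK5 fusion binding five Gal4 sites before minimal TATA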). Particulars: HeLa Gal4-ERK5 transactivation, 18 h, at 5 µM, stronger effect = higher value.
A short description of assay [15]: viability rescue of complex I mutant cybrids, primary screen, cell-based, galactose medium, ATP luminescence (AID 1645843).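 Note: positive z means more ATP and so rescue of galactose-driven cybrid death.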 Particulars: complex I mutant cybrid cells, 72 h, stronger effect = higher value.
Assay [16] can be described thus: suppressors of polyQ aggregation in yeast, 75Q-TubU reporter (AID 1593). Particulars: Yeast 75Q polyglutamine aggregation reporter.
Assay [17] in a line: inhibitors of mitochondrial cytochrome c release, biochemical, purified mitochondria (AID 1603).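 Note: mouse liver mitochondria challenged with calcium chloride; signal normalized to the plate average as 100%.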 Particulars: stronger effect = lower value.
Assay [18] in a line: inhibitors of polyQ protein aggregation (AID 1604). Particulars: polyglutamine-induced protein aggregation inhibition assay; stronger effect = higher value; tested at 2.5 µM.
Assay [19] can be described thus: liver-stage malaria parasite growth inhibition, primary screen, cell-based, HepG2, luciferase luminescence, HepG2 viability (AID 624349; in the data active = parasite load remaining mostly below about 12%, no sharp cut-off; inactive = mostly above about 10%;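 note: 100% = mean of DMSO negative control wells on the same plate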). Particulars: P. berghei liver stage in HepG2, luciferase luminescence, concentration not given here; parasite load remaining: stronger effect = lower value; viability: measured here: HepG2 viability without parasites.
Assay [20] can be described thus: sensitizers of A549 cells to miR-34 induction, primary screen, imaging, A549 dox-inducible miR-34, nuclei and caspase counts (AID 1347080;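 active = compounds whose cell count with miR-34 switched on is under 0.7 times the count with it off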). Particulars: A549 miR-34 inducible, Hoechst nuclei count, 48 h.
Where [21] appears, read: measured here: epithelial PC-3E GFP cell survival.
Setting [22] is: measured here: mesenchymal TEM4-18 mCherry cell survival.
The mark [23] stands for this setting: MELAS cybrid survival, CellTiter-Glo 48 h, stronger effect = higher value.
Setting [24] is: Rieske KO mouse fibroblast survival, CellTiter-Glo 72 h.
[25] abbreviates: measured here: total cells without miR-34 induction.

NAD(+) hydrolase SARM1 (Homo sapiens), sequence (Q6SZW1 whole entry, looked up, the tested form may be a part): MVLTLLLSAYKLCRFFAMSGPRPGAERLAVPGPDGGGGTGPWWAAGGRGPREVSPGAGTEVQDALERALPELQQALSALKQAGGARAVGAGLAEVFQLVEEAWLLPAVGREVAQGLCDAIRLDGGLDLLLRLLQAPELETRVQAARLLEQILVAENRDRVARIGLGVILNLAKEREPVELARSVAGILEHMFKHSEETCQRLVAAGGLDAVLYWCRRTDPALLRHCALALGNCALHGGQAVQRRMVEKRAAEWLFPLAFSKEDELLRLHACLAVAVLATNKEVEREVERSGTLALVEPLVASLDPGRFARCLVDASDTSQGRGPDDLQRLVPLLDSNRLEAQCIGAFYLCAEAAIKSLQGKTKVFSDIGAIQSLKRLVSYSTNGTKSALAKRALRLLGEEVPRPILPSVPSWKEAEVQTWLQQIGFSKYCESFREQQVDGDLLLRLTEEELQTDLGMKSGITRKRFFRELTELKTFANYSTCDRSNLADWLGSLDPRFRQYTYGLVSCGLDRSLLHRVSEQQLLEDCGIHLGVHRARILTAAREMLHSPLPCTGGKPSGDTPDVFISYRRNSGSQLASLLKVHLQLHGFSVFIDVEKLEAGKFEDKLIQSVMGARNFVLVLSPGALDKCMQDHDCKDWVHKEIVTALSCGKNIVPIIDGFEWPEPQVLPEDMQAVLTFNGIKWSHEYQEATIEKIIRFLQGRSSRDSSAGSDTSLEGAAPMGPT
6-phosphogluconate dehydrogenase, decarboxylating (Homo sapiens), sequence (P52209 whole entry, looked up): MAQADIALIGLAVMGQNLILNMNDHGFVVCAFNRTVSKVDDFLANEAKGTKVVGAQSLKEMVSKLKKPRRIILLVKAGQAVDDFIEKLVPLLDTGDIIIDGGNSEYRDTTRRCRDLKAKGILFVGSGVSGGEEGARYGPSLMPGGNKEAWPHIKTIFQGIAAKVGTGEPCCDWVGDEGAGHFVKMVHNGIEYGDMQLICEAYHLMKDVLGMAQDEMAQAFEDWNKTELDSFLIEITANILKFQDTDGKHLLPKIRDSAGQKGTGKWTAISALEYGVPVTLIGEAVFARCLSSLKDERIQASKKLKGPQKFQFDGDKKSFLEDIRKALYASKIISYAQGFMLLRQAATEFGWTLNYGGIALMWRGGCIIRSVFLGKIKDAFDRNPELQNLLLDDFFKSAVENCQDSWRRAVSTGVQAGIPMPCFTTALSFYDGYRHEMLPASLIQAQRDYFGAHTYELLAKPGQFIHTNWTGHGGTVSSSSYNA
Mitogen-activated protein kinase 7 (Homo sapiens), sequence (Q13164 whole entry, looked up, the tested form may be a part): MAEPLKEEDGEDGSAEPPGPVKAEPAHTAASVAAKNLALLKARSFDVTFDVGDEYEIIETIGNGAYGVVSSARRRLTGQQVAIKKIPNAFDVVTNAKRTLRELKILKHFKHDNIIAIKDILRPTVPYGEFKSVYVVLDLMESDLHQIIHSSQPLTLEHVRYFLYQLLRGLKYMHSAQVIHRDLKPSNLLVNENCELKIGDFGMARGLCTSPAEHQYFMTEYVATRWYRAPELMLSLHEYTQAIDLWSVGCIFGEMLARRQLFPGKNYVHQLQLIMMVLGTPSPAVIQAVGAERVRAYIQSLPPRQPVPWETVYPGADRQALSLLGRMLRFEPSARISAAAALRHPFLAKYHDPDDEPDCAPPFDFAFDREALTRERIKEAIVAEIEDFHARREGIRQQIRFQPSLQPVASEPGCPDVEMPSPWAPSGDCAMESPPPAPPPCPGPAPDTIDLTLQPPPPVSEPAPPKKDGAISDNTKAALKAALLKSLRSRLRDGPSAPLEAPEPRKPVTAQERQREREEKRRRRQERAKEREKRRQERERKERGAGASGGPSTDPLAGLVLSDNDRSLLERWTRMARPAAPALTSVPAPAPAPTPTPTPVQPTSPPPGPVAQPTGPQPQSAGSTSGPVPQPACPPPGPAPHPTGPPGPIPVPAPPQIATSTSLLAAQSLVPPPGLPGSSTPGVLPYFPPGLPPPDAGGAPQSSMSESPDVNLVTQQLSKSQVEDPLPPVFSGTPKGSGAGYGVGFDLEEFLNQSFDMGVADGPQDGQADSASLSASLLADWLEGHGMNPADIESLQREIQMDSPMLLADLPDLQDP

`COc1ccc(C(CN(C)C)C2(O)CCCCC2)cc1` (configuration not stated): the nuclear beta-catenin stimulation is 3.1% (inactive) in [1] (at 10 µM) and 1.4% in assay [1] (stimulation, at 2 µM). Moreover, the insulin secretion stimulation in assay [2] is 2.1% (inactive). Besides, the viability decrease in assay [3] was -40% (inactive). Also, the tube area decrease in [4] was 1.5% (inactive). In addition, the GLP1 secretion stimulation in assay [5] was 4.1% (inactive). Besides, the inhibition of viability in assay [6] is -3.77% (inactive). Further, the viability decrease (inhibition) in assay [7] was -4% (inactive); in assay [8], -3.8% (inactive). In addition, in assay [9], the inhibition (in general, the relative decrease from the control value, in per cent) was -0.228% (inactive). Moreover, the red/green cell ratio (normalised) in assay [10] (counts scaled to control wells, 1 = unselective) was 1.25 (inactive). For the same molecule, the normalised cell number in assay [10] (setting [21]) stood at 1.01; in assay [10] (setting [22]), 1.26. Moreover, the activity remaining in assay [11] is 123% (inactive). The z-score in [12] (setting [23]) is 2.81 (active) and 0.624 (inactive) and -0.216 (inactive); in assay [12] (setting [24]) it was -2.19 and 0.0731 and -0.394; in assay [15], -0.07 (inactive) and 0.705 (inactive) and 0.625 (inactive). Further, the remaining NAD in [13] was 10 nM (inactive). For the same molecule, the luciferase signal in [14] was 48 AU (inactive).

`O=C(CCCN1CCC2(CC1)C(=O)NCN2c1ccccc1)c1ccc(F)cc1`: the score in [16] is 1.06. For the same molecule, the cytochrome c release ratio in [17] is 1.21. Further, the inhibition of aggregation in assay [18] was found to be 87%. The nuclear beta-catenin stimulation was 0.4% (inactive) in [1] (at 10 µM) and 5.7% in assay [1] (stimulation, at 2 µM). Besides, the insulin secretion stimulation in [2] was 1.8% (inactive). Further, the viability decrease in [3] is 51.6% (active). Further, the tube area decrease in [4] was -3.9% (inactive). Further, the GLP1 secretion stimulation in assay [5] is 8% (inactive). Besides, the inhibition of viability in assay [6] was 60.5% (active). Further, the viability decrease (inhibition) in assay [7] is 95.2% (active); in assay [8], 83.7% (active). Also, the inhibition in [9] is -2.11% (inactive). In assay [10], the red/green cell ratio (normalised) was 1.18 (inactive). In addition, the results for the normalised cell number in [10] (setting [21]) and in assay [10] (setting [22]) were 0.93 and 1.1, respectively. Also, in [11], the activity remaining is 110% (inactive). Moreover, the z-score in assay [12] (setting [23]) is 0.0809 (inactive) and 0.865 (inactive); in assay [12] (setting [24]), -0.502 and 0.666; in assay [15], -1.13 (inactive) and 1.23 (inactive) and -1.53 (inactive). Also, in [13], the remaining NAD was 10 nM (inactive). In addition, the luciferase signal in [14] is 60 AU (inactive).

Take `O=c1[nH]oc2c1CCNC2`: in [16], the score is 1.55. Further, the cytochrome c release ratio in assay [17] stood at 0.75. Moreover, the inhibition of aggregation in [18] amounted to 73%. In addition, the parasite load remaining in assay [19] is 119% (inactive). Further, in [19], the viability (commonly a per cent measure of how many cells are alive, often set against a control) was determined as 90%. For the same molecule, the nuclear beta-catenin stimulation in [1] (at 10 µM) is 0.9% (inactive); in assay [1] (stimulation, at 2 µM), -0.2%. Moreover, the insulin secretion stimulation in assay [2] was 1.95% (inactive). For the same molecule, the viability decrease in assay [3] was 23.2% (inactive). In [4], the tube area decrease is 2% (inactive). In addition, in assay [5], the GLP1 secretion stimulation is 0.6% (inactive). Also, in assay [6], the inhibition of viability is 7% (inactive). Further, the results for the viability decrease (inhibition) in assay [7] and in assay [8] were -16.8% (inactive) and 2.4% (inactive), respectively. In addition, in [9], the inhibition is -2.26% (inactive). Besides, the red/green cell ratio (normalised) in [10] is 1.27 (inactive). The normalised cell number amounted to 0.86 in [10] (setting [21]) and 1.1 in assay [10] (setting [22]). In addition, the activity remaining in assay [11] is 105% (inactive). Besides, the fold change was 0.986 (inactive) and 0.895 (inactive) and 0.961 (inactive) in assay [20] (stronger effect = lower value); 0.885 and 0.751 and 0.995 in assay [20] (measured here: relative caspase fold change +Dox/-Dox). The cell count is 10200 and 8820 and 8460 in assay [20] (measured here: total cells with miR-34 induction, stronger effect = lower value); 10400 and 9850 and 8810 in assay [20] (setting [25]). Further, the z-score in assay [12] (setting [23]) was 0.562 (inactive); in assay [12] (setting [24]), -0.393; in [15], 0.375 (inactive) and 2.83 (active). For the same molecule, the remaining NAD in [13] was 10 nM (inactive). In addition, the luciferase signal in assay [14] is 104 AU (inactive).

As for `CN(C)[C@@H]1C(=O)C(C(N)=O)=C(O)[C@@]2(O)C(=O)C3=C(O)c4c(O)cccc4[C@@](C)(O)[C@H]3C[C@@H]12`, the score in [16] came to 0.85. Further, the cytochrome c release ratio in [17] was 2.45. In addition, the inhibition of aggregation in assay [18] was 47.2%. For the same molecule, the nuclear beta-catenin stimulation is 1% (inactive) in assay [1] (at 10 µM) and 1.9% in [1] (stimulation, at 2 µM). Moreover, in assay [2], the insulin secretion stimulation was 2.5% (inactive). In addition, the viability decrease in [3] is -202% (inactive). Besides, the tube area decrease in [4] was 9.8% (inactive). The GLP1 secretion stimulation in assay [5] was -2.8% (inactive). Further, the inhibition of viability in assay [6] was 12.1% (inactive). Further, the viability decrease (inhibition) is 43.4% (inactive) in [7] and 73.3% (active) in assay [8]. Also, the inhibition in [9] is -5.09% (inactive). In [10], the red/green cell ratio (normalised) was 0.98 (inactive) and 1.18 (inactive). Moreover, the normalised cell number in assay [10] (setting [21]) is 0.93 and 1.05; in assay [10] (setting [22]), 0.91 and 1.24. In addition, the activity remaining in [11] is 92.7% (inactive). Further, in [20] (setting [25]), the cell count was 7550 and 8910 and 10100. Besides, the z-score in assay [12] (setting [23]) was 4.37 (active) and -3.68 (inactive) and 0.0486; in assay [12] (setting [24]), 0.792 and -3.53 and 2.26; in assay [15] it was 2.65 (active). Besides, the remaining NAD in assay [13] is 10 nM (inactive). Further, the luciferase signal in assay [14] is 324 AU (active).
